The values below come from PubChem BioAssay AID1508625 (Wald Lab, School of Medicine, Case Western Reserve …, 2021).

Each structure is given as a SMILES string.

The nature of the test: enhancers of NK cell killing of ovarian tumor cells, primary screen, imaging, OVCAR3, primary NK cells, calcein-AM imaging (AID 1508625).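 Note: compound given to NK cells 16 h before adding targets at 1.5 to 1 ratio.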 The settings on record: OVCAR3 lysis by primary NK cells, at 5 µM; z-score: measured here: robust Z-score, single-point normalisation.
Regarding `CCC(C)N1CCN(Cc2cccc(Cl)c2)CC1` (configuration not stated), the z-score is -0.137 and the corrected activity, negative = more killing was -0.307%.
The corresponding values for `COc1ccc(C2(CN)CCCC2)cc1OC` are -0.675 and -1.26%.
With `Cc1cnc2cccc[n+]2c1C`, the corrected activity, negative = more killing was 0.645% and the z-score is 0.254.
The corresponding values for `O=[N+]([O-])c1ccc(NCCc2ccccc2)c2ncccc12` are 1.61% and 0.498.
The corresponding values for `C=CCON=C(CCC)C1C(=O)CC(C)(C)C(C(=O)OC)C1=O` (configuration not stated) are -4.48% and -1.77.
For `FC(F)(F)c1ccc(CNCCc2ccc3c(c2)OCO3)cc1`, in that order: -3.37% and -1.07.
As for `O=c1c2ccccc2nc(-c2ccco2)n1-c1ccc(Cl)cc1`, the z-score is -0.329 and the corrected activity, negative = more killing was -0.835%.
The corresponding values for `O=c1cccc2n1C[C@H]1C[C@@H]2CN(Cc2ccccc2F)C1` are -1.43 and -2.76%.
In the case of `CCCC12CN3CCN(CC(C3)C1O)C2` (configuration not stated), the corrected activity, negative = more killing is 0.145% and the z-score was 0.0449.
With `CCCCCn1c(=O)c(C(=O)Nc2cccc(OC)c2)c(O)c2ccccc21`, the corrected activity, negative = more killing is -0.341% and the z-score was -0.108.
As for `CCN(CC)CCCn1c(=S)[nH]c2cc(Cl)ccc2c1=O`, the corrected activity, negative = more killing was -4.51% and the z-score was -1.2.
As to `O=S1(=O)CC2(N3CCOCC3)CCCCC21` (configuration not stated), the z-score was -1.76 and the corrected activity, negative = more killing is -5.53%.
The corresponding values for `CCOc1cccc(C(O)CNC)c1` (configuration not stated) are 0.0176 and 0.0567%.
In the case of `CC12CN3CN(C1)CC(C)(C3)C2=NN`, the z-score is -2.42 and the corrected activity, negative = more killing is -6.15%.
Take `CCOP(=S)(OCC)SCC(=O)c1c(O)cc(C)oc1=O`: the z-score was -1.01 and the corrected activity, negative = more killing was -2.68%.
On to `COc1ccccc1CC(C)NC1CCCc2c1[nH]c1ccc([N+](=O)[O-])cc21` (configuration not stated), for which the corrected activity, negative = more killing is 2.84% and the z-score was 1.24.
Turning to `COc1cccc(CCNCc2ccc(C)cc2C)c1`, the z-score is -1.29 and the corrected activity, negative = more killing is -4.05%.
For `CC(Cc1ccccc1F)NC1CCCc2c1[nH]c1ccc([N+](=O)[O-])cc21` (configuration not stated), in that order: -0.594 and -1.36%.
The corresponding values for `CCOC(=O)CN1C(=O)NC2(CCN(C)CC2)C1=O` are -1.02 and -3.8%.
The corresponding values for `Cc1ccc(OCC(=O)N2CCN(C3CCCCC3)CC2)cc1` are -1.62 and -3.64%.
As for `O=[N+]([O-])c1ccccc1CNCCc1cccc(F)c1`, the corrected activity, negative = more killing was -3.35% and the z-score was -1.06.
